# Key:
# Assay type in all cases: functional
# [1] = target: Solute carrier family 2, facilitated glucose transporter member 1 (Homo sapiens) (UniProt P11166); assay: ST_JUDE_LEISH: Cytotoxicity at 2uM final concentration against transgenic Leishmania Mexicana promastigotes LmGLUT1 that are glucose transport deficient and complemented with the human glucose transporter GLUT1. Activity is measured by DNA content using SYBR green in vitro
# [2] = target: Hexose transporter 1 (Plasmodium falciparum) (UniProt O97467); assay: ST_JUDE_LEISH: Cytotoxicity at 2uM final concentration against transgenic Leishmania Mexicana promastigotes LmPfHT that are glucose transport deficient and complemented with the Plasmodium falciparum hexose transporter. Activity is measured by DNA content using SYBR green in vitro
# [3] = target: Glucose transporter (Leishmania mexicana) (UniProt O61059); assay: ST_JUDE_LEISH: Cytotoxicity at 2uM final concentration against transgenic Leishmania Mexicana promastigotes LmGT2 that are glucose transport deficient and complemented with the L. Mexicana glucose transporter 2. Activity is measured by DNA content using SYBR green in vitro
# Chain of Solute carrier family 2, facilitated glucose transporter member 1 (Homo sapiens) (P11166 whole entry): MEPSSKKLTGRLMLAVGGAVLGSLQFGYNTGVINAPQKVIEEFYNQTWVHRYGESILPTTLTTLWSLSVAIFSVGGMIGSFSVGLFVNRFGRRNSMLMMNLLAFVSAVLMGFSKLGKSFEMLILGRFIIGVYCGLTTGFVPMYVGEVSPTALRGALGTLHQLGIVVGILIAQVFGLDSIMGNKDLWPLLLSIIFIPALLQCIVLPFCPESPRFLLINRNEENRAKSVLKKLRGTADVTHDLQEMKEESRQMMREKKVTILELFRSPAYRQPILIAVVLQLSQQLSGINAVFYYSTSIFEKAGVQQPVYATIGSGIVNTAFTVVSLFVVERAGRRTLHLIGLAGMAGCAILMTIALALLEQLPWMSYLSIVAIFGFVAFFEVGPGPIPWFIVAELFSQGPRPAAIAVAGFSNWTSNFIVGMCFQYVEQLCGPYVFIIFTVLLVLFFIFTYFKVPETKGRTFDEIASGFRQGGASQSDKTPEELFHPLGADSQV
SMILES,inhibition [1],inhibition [2],inhibition [3]
Cc1cc(N2Cc3ccccc3C2)nc(Nc2ccc(S(=O)(=O)N3CCOCC3)cc2)n1,1.54%,2%,1.21%
O=C(Nc1ccc2c(c1)CCC2)c1cccc(CN2CCCN(Cc3cccc(O)c3)CC2)c1,1.77%,-2.6%,-0.46%
O=C(Nc1ccc(-c2nc3ccccc3[nH]2)cc1)C1CCN(Cc2ccc(F)cc2)CC1,41.4%,44.9%,30.5%
Cc1[nH]c(C)c(-c2ccc(-c3ccc4c(c3)OCO4)nc2)c(=O)c1Br,0.29%,1.09%,0.07%
CCN(CC)CCCNc1ncc2c(-c3ccc(NC(=O)Nc4cc(C(F)(F)F)ccc4F)c(F)c3)nn(C)c2n1,-0.37%,-0.41%,-1.03%
COc1ccc(-c2nnc(Sc3ccc(C#N)c([N+](=O)[O-])c3)n2CC(C)C)cc1,0.96%,3.46%,1.92%
Cc1ccccc1C(=O)NC(NC(=S)Nc1ccc([N+](=O)[O-])cc1)C(Cl)(Cl)Cl (stereo not drawn),0.54%,-1.37%,0.22%
CC(C)c1ccc(CN2CCC(NC(=O)c3ccc(-c4cccc(F)c4)s3)CC2)cc1,1.18%,-0.01%,-0.6%
O=S(=O)(Nc1ccc(CCN2CCCCC2CCN2CCCC2)cc1)c1cccc2cccnc12 (stereo not drawn),1.48%,1.12%,2.15%
O=C(Nc1ccc2c(c1)CCC2)c1nc(N2CCN(c3ccncc3)CC2)ccc1Cl,1.84%,1.86%,1.75%
O=S(=O)(NCCN1CCCC1)c1ccc(-c2ccc(CNCc3ccsc3)cc2)cc1F,8.07%,1.33%,-0.2%
O=C(/C=C/c1ccc(Cl)cc1)NCCCCCN1CCCC(C(=O)Nc2ccc(Cl)c(Cl)c2)C1 (stereo not drawn),0.22%,1.61%,1.59%
C=CCC(C)n1ncc2c3c(N)nc(N)nc3ccc21 (stereo not drawn),2.58%,-0.39%,-0.24%
O=C(NC12CC3CC(CC(C3)C1)C2)C(=O)c1c[nH]c2ccccc12,3.4%,3.09%,1.4%
N=C(/N=C(/NCCCCCCN/C(=N/C(=N)NCc1ccc(Cl)c(Cl)c1)N1CCCCC1)N1CCCCC1)NCc1ccc(Cl)c(Cl)c1,8.42%,9.68%,8.06%
Cc1cccc(NC(=O)N(Cc2cc3cc(C)cc(C)c3[nH]c2=O)C2CC2)c1,9.62%,10.1%,6.55%
